This is a sample that favours compounds with a hit; in the whole collection about 2.5% have one here.
ABCB6 inh MLPCN: blocks the human ABCB6 transporter; Q9NP58; K562-ABCB6 porphyrin accumulation, flow cytometry, 1 h; stronger effect = lower value; fluorescence ratio to DMSO, % at 10 µM; actives 0.19% (n = 360,000); AID 602162;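 active = fluorescence ratio to DMSO below 75%, the collection mean minus 3 SD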;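 note: signal is porphyrin accumulated inside mitochondria; 100% equals median channel fluorescence of DMSO control wells; lower ratio means ABCB6 inhibition with less porphyrin fluorescence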
Exocytosis inh: lytic granule exocytosis inhibition. TALL-104 LAMP-1 surface exposure, flow cytometry; cells stimulated with thapsigargin and PMA. inhibition, % at 10 µM. actives 0.66% (n = 360,000);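 active = inhibition above about 55%, limit read from the data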
rCAG binder: molecules binding r(CAG) RNA repeats | r(CAG) RNA repeat, TO-PRO-1 dye displacement fluorescence | actives 1.3% (n = 370,000) | inhibition, % at 3 µM;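 active = inhibition above the plate cutoff, the mean of all test compounds on that plate plus 3 SD, cut at about 35% in these data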;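 note: 0% = DMSO alone and 100% = 100 µM mitoxantrone as full dye displacement; higher means more dye released from RNA so lower well fluorescence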
PG9 binder: PG9 antibody binding by small molecule; TR-FRET gp120-PG9 antibody binding; inhibition, % at 6.7 µM; actives 0.43% (n = 360,000); in the data active = inhibition above about 8.5%
PG9 binder conf: confirmation of small molecules binding HIV-1 gp120 antibody PG9; shares compounds with PG9 binder; TR-FRET PG9 antibody binding, biochemical; inhibition, % at 6.7 µM; actives 90% (n = 1,500); in the data active = inhibition above about 9%
PGV04 Ab binding: counter-screen for PG9 binders: binding control antibody PGV04; shares compounds with PG9 binder; TR-FRET PGV04 antibody-gp120 binding, biochemical; inhibition, % at 6.7 µM; actives 95% (n = 1,500); AID 651604; in the data active = inhibition above about 9.5%
An asterisk follows results filed as active; x = no result shown.

SMILES	ABCB6 inh MLPCN	Exocytosis inh	rCAG binder	PG9 binder	PG9 binder conf	PGV04 Ab binding
COc1ccc(-c2cc3c(c4c2ccn4C)C2CCC3O2)cn1 (configuration not stated)	98.0	-5.0	3.2	0.0	x	x
CCn1c(CNC(=O)C2CCCCC2)cc2ccccc21	97.0	-4.5	1.2	31.9*	15.8*	22.6*
O=C(CCC(=O)Nc1cccc(C(F)(F)F)c1)NCC1CCCO1 (configuration not stated)	95.0	-0.2	-3.4	-1.7	x	x
CCCCOc1ccc(C(=O)Nn2c(-c3cccs3)nc3ccccc3c2=O)cc1	98.0	0.9	7.0	30.5*	36.8*	59.1*
Cc1c(C(=O)Nc2nccs2)oc2ccc(Br)cc12	90.0	17.5	4.0	10.1*	11.5*	15.2*
CN1C(=O)c2cc(NS(=O)(=O)c3ccc(F)cc3)ccc2OC[C@H]2O[C@@H](CC(=O)NCC(F)(F)F)CC[C@@H]21	x	x	0.5	x	x	x
Cc1ccc(CN2CCSc3ccc(C(=O)NCCCN4CCN(C)CC4)cc32)cc1	98.0	23.0	-2.8	25.1*	28.8*	34.4*
Cc1cc(C)c2nc(SCC(=O)NC(=O)c3cccn3C)cc(C)c2c1	97.0	0.0	0.0	14.6*	12.7*	26.6*
CC(c1c[nH]c2ccccc12)c1cn(C)c2ccccc12 (configuration not stated)	x	x	4.7	x	x	x
Cc1nc(C(=O)Nc2ccccc2Cl)cc2c1[nH]c1ccccc12	96.0	1.7	-57.2	21.7*	11.6*	25.9*
CCOC(=O)N1CCC(NC(=O)c2cc(-c3ccc(OC)cc3)nc3ccccc23)CC1	91.0	1.5	-1.1	9.5*	7.8	11.5*
COc1cccc(NC(=O)c2cccc(N3C(=O)C4C5C=CC(C5)C4C3=O)c2)c1 (configuration not stated)	100.0	-3.6	-1.0	-2.5	x	x
N#Cc1ccc(-c2nc3ccc(Br)cn3c2Cc2cccc(F)c2)cc1	98.0	-0.8	21.5	3.6	x	x
O=C(Nc1c2c(nn1-c1ccc(Cl)cc1)CS(=O)(=O)C2)C1CC1	94.0	-1.0	-0.3	-1.7	x	x
CC(=O)Nc1ccc(S(=O)(=O)Nc2nc3cc4c(cc3nc2Cl)OCCO4)cc1	93.0	-0.4	7.1	13.4*	26.3*	35.3*
O=C(O)Cn1c(O)c(C=Nc2ccccc2)sc1=S	99.0	-0.7	-1.3	-5.1	x	x
O=S(=O)(Nc1nc2cc3c(cc2nc1Cl)OCCO3)c1ccccc1	97.0	-2.5	12.7	1.8	x	x
O=C(C1=C(O)C(=O)N(CC2CCCO2)C1c1ccc(Cl)cc1Cl)c1ccco1 (configuration not stated)	100.0	-10.8	10.8	10.7*	19.0*	23.4*
CCOC(=O)COc1cccc2c(=O)n(CC(=O)N3CCc4ccccc43)ccc12	95.0	-1.9	2.4	14.5*	21.0*	25.5*
CSc1cccc(NC(=O)c2sc3nc4n(c(=O)c3c2C)CCC4)c1	93.0	-3.2	7.9	-0.8	x	x
COc1cccc(-c2nnc(NC(C)=O)o2)c1	102.0	-0.7	1.9	1.6	x	x
N#Cc1c(N2CCCCC2)nc(N)c2c(N)nc3c(c12)CC(CCl)O3 (configuration not stated)	101.0	2.0	21.7	21.5*	22.8*	35.4*
COc1ccc(C(=O)Nc2ccc(NC(=O)c3cc(OC)c(OC)c(OC)c3)cn2)cc1	99.0	0.2	-1.6	20.2*	14.8*	20.3*
COCCCNC(=O)[C@@H](Cc1ccccc1)NC(=O)[C@H]1O[C@@H](n2ccc(=O)[nH]c2=O)[C@H](O)[C@@H]1O	x	x	1.9	-1.1	x	x
C[C@H](O)[C@@H]1C(=O)N2CCc3c([nH]c4cccc(-c5ccccc5)c34)[C@@H]2C[C@@H]1N(C)C(=O)c1ccco1	x	x	11.2	-2.3	x	x
SMILES	ABCB6 inh MLPCN	Exocytosis inh	rCAG binder	PG9 binder	PG9 binder conf	PGV04 Ab binding
C[C@@H]1CC2OC(=O)[C@@]3(C)C(=O)CC[C@@](C)(C23)[C@@]1(O)CCc1ccoc1 (some centres not stated)	101.0	-1.1	-1.1	-0.9	x	x
COc1ccc(-c2oc3ccc(N4CCOCC4)cc3c2/C=C/c2ccc(OC)c(OC)c2)cc1	95.0	25.5	8.8	10.4*	15.3*	28.2*
CSc1sc(-c2nnc(SCC(=O)Nc3ccc(Cl)cc3)n2C)c2c1C=CCC2	88.0	1.3	0.9	29.0*	37.9*	51.9*
COc1ccc(CC(=O)OCc2cc3ccc(C)cc3[nH]c2=O)cc1	97.0	1.2	1.5	16.7*	18.1*	30.2*
CCCn1c(O)c(/C=C2\C=NN=C2c2ccccc2)sc1=S	97.0	6.8	17.8	0.1	x	x
O=c1oc2cc(O)c(Cl)cc2c2ccccc12	96.0	0.1	5.2	66.5*	62.1*	81.6*
COc1cc(C(=O)Nc2cccc(C)c2C)c(Br)c(OC)c1OC	79.0	-12.9	-2.2	-3.1	x	x
N#Cc1cc(F)cc(OCCCN2CCC(C(O)(c3ccccc3)c3ccccc3)CC2)c1	x	x	2.3	0.2	x	x
Cc1ccc2nc(C(C)(C)C)c(Cc3cccc(F)c3)n2c1	101.0	3.6	2.5	-0.2	x	x
Cc1cc(NC(=O)c2cc(-c3ccc(C)c(C)c3)nc3ccccc23)no1	94.0	-3.1	10.1	-1.9	x	x
COc1ccc(-c2cc(C(F)(F)F)nc(SCC(=O)NCc3cccs3)n2)cc1	107.0	-0.3	-0.4	12.5*	7.6	8.9
CCc1nonc1NC(=O)c1oc2ccccc2c1C	92.0	-2.1	0.2	-2.3	x	x
COCCN(CCOC)C(=O)c1c[nH]c2ccc(S(=O)(=O)N(C)c3ccc(F)cc3)cc2c1=O	100.0	-5.0	8.0	9.6*	11.0*	11.6*
CC(C)c1nnc(NC(=O)c2ccc3ccccc3c2)s1	98.0	-2.1	-2.6	11.2*	18.3*	32.2*
O=C1N(c2ccccc2)CC2C(c3ccccc3)C(c3ccccc3)N3CCCC123 (configuration not stated)	x	x	5.7	x	x	x
O=C(Nc1nc2c(Cl)cccc2s1)c1ccc(Br)o1	100.0	4.9	5.5	34.7*	39.3*	43.5*
CN(C)C(=O)c1cn(-c2ccccc2)nc1-c1cc2ccccc2oc1=O	100.0	-0.5	-4.4	-2.5	x	x
NC(=O)c1ccc(NC(=O)COC(=O)C2COc3ccccc3O2)cc1 (configuration not stated)	90.0	0.5	0.5	0.4	x	x
O=C1NC[C@@H](CCCCN2C[C@H](Cc3ccc(O)cc3)N(Cc3ccccc3)C(=O)C2=O)N(Cc2ccccc2)C1=O	95.0	-9.9	1.9	-0.1	x	x
C=CCn1c(SCC(=O)Nc2sccc2C(N)=O)nc2sc(C)c(C)c2c1=O	76.0	2.9	5.9	-0.1	x	x
O=C(C[C@H]1CC[C@@H](NC(=O)Nc2ccc3c(c2)OCO3)[C@@H](CO)O1)NCc1ccccc1	x	-5.4	1.1	14.3*	7.7	19.2*

Compound activity as filed in PubChem BioAssay.
